# From PubChem BioAssay AID588697 (Southern Research Specialized Biocontainment Screening …, 2011)
# Results filed as inconclusive are left out. The source made the active and inactive calls.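 Rule for the calls: active = inhibition of at least 30% at any tested concentration; inactive = the rest, inconclusive results apart.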
# System: M18 aspartyl aminopeptidase (Plasmodium falciparum 3D7)
# Assay: P. falciparum M18 aspartyl aminopeptidase inhibition – biochemical, QFRET fluorogenic substrate, counter-screen for PfM17LAP inhibitor project, dose response (AID 588697)
# Settings: recombinant PfM18AAP, H-Glu-NHMec fluorogenic substrate; series mostly up to 100 µM; inhibition: at the top concentration
row,SMILES,inhibition
1,CC1=C(C)CC(C(=O)Nc2ccc(Oc3ccc(Cl)cc3)cc2)C(C(=O)O)C1 (centres undefined),-23.5% (inactive)
2,COC(=O)c1cc(OC)c(OC)cc1NC(=O)c1sc2nc(C)ccc2c1N,-12.5% (inactive)
3,COc1cc(NC(=O)CSc2ccccc2)c(C(=O)O)cc1OC,-7.09% (inactive)
4,COc1ccc(-c2nnc(NC(=O)C3CC(C)=C(C)CC3C(=O)O)s2)cc1 (centres undefined),-14% (inactive)
5,O=C1OCCC1Sc1nnc(NC2CCCCC2)s1 (centres undefined),-5.58% (inactive)
6,O=C(Cc1cccc2ccccc12)NO,6.64% (inactive)
7,CCC(C)(C)C1CCc2c(sc(NC(=O)C3CC(C)=C(C)CC3C(=O)O)c2C(=O)OC)C1 (centres undefined),-14.6% (inactive)
8,COC(=O)c1c(NC(=O)C2CCCCC2C(=O)O)sc2c1CCC(c1ccccc1)C2 (centres undefined),-13.8% (inactive)
9,NC(N)=NCCC[C@H](N)C(=O)NO,8.92% (inactive)
